Test results reported in PubChem BioAssay (EPA / NIEHS).
Inconclusive results are not listed. A structure can be active in one record and inactive in another. Active and inactive are the calls of the source. The calls were made as follows, unless noted: active = hit-call score of the fitted dose curve at least 0.9, where 1 is the maximum; inactive = score below 0.9.

Tests used:
[1] = molecular target: Retinoic acid receptor RXR-alpha (Homo sapiens) (UniProt P19793); assay: OT_NURR1_NURR1RXRa_0480: Odyssey Thera (OT) 8-hour HEK293T Protein Complementation Assay for Nurr1/retinoid X receptor (RXR) (AID 2283385; active = hit-call score of the fitted dose curve at least 0.9, where 1 is the maximum)
Sequence of Retinoic acid receptor RXR-alpha (Homo sapiens) (P19793 whole entry, looked up, the tested form may be a part): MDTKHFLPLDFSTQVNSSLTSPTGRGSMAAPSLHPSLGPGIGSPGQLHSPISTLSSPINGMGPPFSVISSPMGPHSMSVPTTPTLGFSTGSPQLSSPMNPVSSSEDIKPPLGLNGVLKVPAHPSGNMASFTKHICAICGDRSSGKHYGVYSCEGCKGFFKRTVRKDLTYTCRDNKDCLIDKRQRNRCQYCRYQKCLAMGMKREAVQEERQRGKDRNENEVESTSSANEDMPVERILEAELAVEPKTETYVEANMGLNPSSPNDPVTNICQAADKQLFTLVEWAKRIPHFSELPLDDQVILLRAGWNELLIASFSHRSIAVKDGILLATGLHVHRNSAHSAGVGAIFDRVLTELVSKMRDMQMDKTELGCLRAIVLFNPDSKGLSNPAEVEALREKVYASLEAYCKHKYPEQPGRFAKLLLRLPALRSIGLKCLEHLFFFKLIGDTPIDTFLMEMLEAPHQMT
Summary of the method: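 Interaction of bait and prey reconstitutes a functional reporter, whose fluorescence was measured in HEK293T cells dosed with compound for 8 hours. Signal gain relative to DMSO defined the single endpoint.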

[2] = molecular target: Retinoic acid receptor RXR-alpha (Homo sapiens) (UniProt P19793); assay: OT_NURR1_NURR1RXRa_1440: Odyssey Thera (OT) 24-hour HEK293T Protein Complementation Assay for Nurr1/retinoid X receptor (RXR) (AID 2283386; active = hit-call score of the fitted dose curve at least 0.9, where 1 is the maximum)
Summary of the method: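 Steps: fragment-tagged Nurr1 and RXRα expressed in HEK293T; compounds added; after 24 h, complemented reporter quantified by fluorescence intensity; signal increase over DMSO fitted as the single endpoint.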

[3] = molecular target: Peroxisome proliferator-activated receptor gamma (Homo sapiens) (UniProt P37231); assay: OT_PPARg_PPARgSRC1_0480: Odyssey Thera (OT) 8-hour Protein-Complementation Assay for Peroxisome Proliferator-activated Receptor Gamma / SRC-1 Co-activator (AID 2283387; active = hit-call score of the fitted dose curve at least 0.9, where 1 is the maximum;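 also: nuclear to cytoplasmic split Venus YFP fluorescence ratio reporting PPARg SRC-1 interaction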)
Sequence of Peroxisome proliferator-activated receptor gamma (Homo sapiens) (P37231 whole entry, looked up, the tested form may be a part): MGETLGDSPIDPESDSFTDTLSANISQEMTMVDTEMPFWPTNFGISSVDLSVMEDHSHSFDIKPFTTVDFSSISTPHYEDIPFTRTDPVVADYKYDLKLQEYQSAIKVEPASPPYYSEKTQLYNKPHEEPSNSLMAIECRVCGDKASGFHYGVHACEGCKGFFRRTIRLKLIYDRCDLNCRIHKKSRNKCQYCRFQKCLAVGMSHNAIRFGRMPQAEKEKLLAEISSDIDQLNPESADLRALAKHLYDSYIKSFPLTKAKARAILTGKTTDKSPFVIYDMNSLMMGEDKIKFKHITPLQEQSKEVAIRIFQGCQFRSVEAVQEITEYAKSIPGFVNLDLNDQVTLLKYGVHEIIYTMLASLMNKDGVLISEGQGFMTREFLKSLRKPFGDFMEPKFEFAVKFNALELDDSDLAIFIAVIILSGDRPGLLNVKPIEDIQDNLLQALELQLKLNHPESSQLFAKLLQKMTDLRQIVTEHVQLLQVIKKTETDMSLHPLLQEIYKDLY
Summary of the method: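 Split-YFP (IFP1/IFP2) PPARg/SRC-1 reporter, HEK293T, 37 °C, 5% CO2; 8 h compound; formaldehyde fix + Draq5; high-content imaging, N/C ratio, ≥350 cells/image, positive direction vs DMSO.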

[4] = molecular target: Peroxisome proliferator-activated receptor gamma (Homo sapiens) (UniProt P37231); assay: OT_PPARg_PPARgSRC1_1440: Odyssey Thera (OT) 24-hour Protein-Complementation Assay for Peroxisome Proliferator-activated Receptor Gamma/ SRC-1 Co-activator (AID 2283388; active = hit-call score of the fitted dose curve at least 0.9, where 1 is the maximum;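 also: nuclear to cytoplasmic ratio of reconstituted Venus YFP fluorescence in fixed imaged cells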)
Summary of the method: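 Protein-fragment complementation between PPARg and coactivator SRC-1 was measured by fluorescence imaging in transiently transfected HEK293T cells after 24 h treatment. Signal was quantified as N/C ratio in the 488 nm channel, with DMSO as negative control.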

[5] = CEETOX_H295R_11DCORT: CeeTox H295R High-throughput Steroidogenesis Assay for 11-Deoxycortisol (11DCORT) (AID 2283432); details: actives raise or lower the signal;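 as to AC50: human adrenal H295R cells prestimulated with 10 µM forskolin for 48 h; 11-deoxycortisol secreted into the medium measured by LC-MS/MS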
Summary of the method: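 Steroidogenesis in human H295R cells: 48 h chemical exposure after forskolin priming, 11-deoxycortisol measured by LC-MS/MS.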

[6] = CEETOX_H295R_OHPREG: CeeTox H295R High-throughput Steroidogenesis Assay for OH-Pregnenolone (OHPREG) (AID 2283434); details: actives raise or lower the signal
Summary of the method: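 Readout: HPLC-MS/MS of 17alpha-hydroxypregnenolone in medium after 48 h chemical exposure of H295R cells pretreated with forskolin. Values fitted bidirectionally relative to DMSO; chemicals reducing viability to 20–70% were retested after 10-fold dilution.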

[7] = CEETOX_H295R_OHPROG: CeeTox H295R High-throughput Steroidogenesis Assay for OH-Progesterone (OHPROG) (AID 2283435); details: actives raise or lower the signal;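 as to AC50: human adrenal H295R cells primed 48 h with 10 µM forskolin; 17alpha-hydroxyprogesterone secreted into medium measured by HPLC-MS/MS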
Summary of the method: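 Steps: seed H295R cells and adhere overnight; stimulate with 10 uM forskolin for 48 h; replace with chemical-containing medium (0.1% DMSO) for 48 h; extract medium with MTBE; quantify 17alpha-hydroxyprogesterone by reverse-phase C18 HPLC-MS/MS against a 7-point curve.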

[8] = CEETOX_H295R_CORTIC: CeeTox H295R High-throughput Steroidogenesis Assay for Corticosterone (CORTIC) (AID 2283437); details: actives raise or lower the signal;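 also: corticosterone secreted into medium quantified by mass spectrometry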;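 as to AC50: human H295R adrenal cells prestimulated with forskolin before chemical exposure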
Summary of the method: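 Steps: seed H295R, adhere overnight; 10 uM forskolin 48 h; replace with chemical (0.1% DMSO) 48 h; extract medium with MTBE; quantify corticosterone by HPLC-MS/MS; score bidirectionally vs DMSO.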

[9] = CEETOX_H295R_CORTISOL: CeeTox H295R High-throughput Steroidogenesis Assay for Cortisol (AID 2283438); details: actives raise or lower the signal
Summary of the method: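 Cortisol synthesis by H295R cells is measured 48 h after chemical dosing, following a 48 h stimulation with 10 uM forskolin. Hormone is extracted and quantified by HPLC-MS/MS, and activity is fitted bidirectionally against the DMSO control.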

[10] = CEETOX_H295R_DOC: CeeTox H295R High-throughput Steroidogenesis Assay for DOC (AID 2283439); details: actives raise or lower the signal
Summary of the method: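 Steps: seed H295R, adhere overnight; 10 uM forskolin 48 h; replace with chemical medium (0.1% DMSO) 48 h; collect medium, MTBE extraction, HPLC-MS/MS for DOC. Viability then checked by MTT; cytotoxic chemicals diluted until viability ≥70%.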

[11] = CEETOX_H295R_ESTRONE: CeeTox H295R High-throughput Steroidogenesis Assay for Estrone (AID 2283441); details: actives raise or lower the signal
Summary of the method: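 Estrone secreted into medium quantified by LC-MS/MS after dansyl chloride derivatization, following 48 h chemical exposure (0.1% DMSO final) of forskolin-prestimulated (10 uM, 48 h) H295R cells; gain or loss fitted against DMSO; MTT viability in same wells.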

[12] = read-out: Tumor necrosis factor receptor superfamily member 6 (Homo sapiens) (UniProt P25445); assay: LTEA_HepaRG_FAS: Life Technologies and Expression Analysis (LTEA) Assay for Fas cell surface death receptor (FAS) using HepaRG (AID 2283447); details: mRNA level, 48 h; actives raise or lower the signal
Summary of the method: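 Differentiated human HepaRG cells, pre-cultured 48 h, were exposed in duplicate for 48 h to 8-point half-log concentrations (top 100 uM, 0.5% DMSO) in serum-free induction medium; FAS mRNA measured by qRT-PCR, normalized to ACTB/GAPDH/POLR2A, bidirectional fit versus DMSO.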

[13] = read-out: Fatty acid synthase (Homo sapiens) (UniProt P49327); assay: LTEA_HepaRG_FASN: Life Technologies and Expression Analysis (LTEA) Assay for Fatty Acid Synthase (FASN) using HepaRG (AID 2283448); details: mRNA level, 48 h; actives raise or lower the signal
Summary of the method: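 Cells were plated, cultured 48 h, switched to serum-free induction medium, then dosed in duplicate (max 100 uM, half-log dilutions, 0.5% DMSO) for 48 h. RNA was then isolated and FASN quantified by qRT-PCR.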

[14] = read-out: Cyclin D2 (CCND2), CCND2 (gene 894); assay: LTEA_HepaRG_CCND2: Life Technologies and Expression Analysis (LTEA) Assay for Cyclin D2 (CCND2) using HepaRG (AID 2283449); details: mRNA level, 48 h; actives raise or lower the signal;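 also: CCND2 transcript measured by TaqMan qRT-PCR and normalised to three housekeeping genes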
Summary of the method: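 In this HepaRG study, an eight-point concentration series (max 100 uM, 0.5% DMSO) is applied for 48 h. CCND2 mRNA change is derived by qRT-PCR normalised to ACTB, GAPDH and POLR2A.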

[15] = read-out: Cyclin Dependent Kinase Inhibitor 1A (CDKN1A), CDKN1A (gene 1026); assay: LTEA_HepaRG_CDKN1A: Life Technologies and Expression Analysis (LTEA) Assay for Cyclin Dependent Kinase Inhibitor 1A (CDKN1A) using HepaRG (AID 2283450); details: mRNA level, 48 h; actives raise or lower the signal
Summary of the method: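 Read-out is CDKN1A mRNA by TaqMan qRT-PCR, normalized to three housekeeping genes and fitted in both directions against the DMSO baseline. Human HepaRG cells were treated 48 h with test chemicals up to 100 uM in half-log steps, 0.5% DMSO.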

[16] = read-out: Cyclin D1 (CCND1), CCND1 (gene 595); assay: LTEA_HepaRG_CCND1: Life Technologies and Expression Analysis (LTEA) Assay for Cyclin D1 (CCND1) using HepaRG (AID 2283451); details: mRNA level, 48 h; actives raise or lower the signal;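 as to AC50: TaqMan qRT-PCR transcript level normalised to ACTB GAPDH and POLR2A housekeeping genes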
Summary of the method: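 HepaRG plated 48 h, medium switched to serum-free induction medium, chemicals added in duplicate (top 100 uM, half-log steps, 0.5% DMSO) for 48 h, cells lysed, RNA measured by TaqMan qRT-PCR.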

[17] = read-out: catalase (CAT), CAT (gene 847); assay: LTEA_HepaRG_CAT: Life Technologies and Expression Analysis (LTEA) Assay for catalase (CAT) using HepaRG (AID 2283452); details: mRNA level, 48 h; actives raise or lower the signal;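 as to AC50: TaqMan qRT-PCR signal normalized to ACTB GAPDH and POLR2A housekeeping genes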
Summary of the method: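 Differentiated HepaRG cells in serum-free induction medium were dosed 48 h in duplicate, eight half-log concentrations from 100 uM in 0.5% DMSO. Transcript measured by TaqMan qRT-PCR, normalised to ACTB/GAPDH/POLR2A, fitted bidirectionally against DMSO.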

[18] = read-out: flavin-containing dimethylaniline monooxygenases 3 (FMO3), FMO3 (gene 2328); assay: LTEA_HepaRG_FMO3: Life Technologies and Expression Analysis (LTEA) Assay for flavin-containing dimethylaniline monooxygenases 3 (FMO3) using HepaRG (AID 2283453); details: mRNA level, 48 h; actives raise or lower the signal;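 as to AC50: FMO3 transcript by TaqMan qRT-PCR normalized to ACTB GAPDH and POLR2A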
Summary of the method: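 FMO3 transcript quantified by TaqMan qRT-PCR against three housekeeping genes after 48 h chemical exposure of HepaRG cells. Eight-point half-log series, top 100 uM, 0.5% DMSO vehicle; phenobarbital 1mM induction control; up- or down-regulation fitted.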

[19] = CEETOX_H295R_PROG: CeeTox H295R High-throughput Steroidogenesis Assay for Progesterone (PROG) (AID 2283442); details: actives raise or lower the signal;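 as to AC50: human H295R adrenal cells primed with 10 µM forskolin before dosing; progesterone secreted into medium by H295R cells measured by HPLC-MS/MS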
Summary of the method: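 Steps: seed H295R cells and let them adhere overnight; prime 48 h with 10 uM forskolin; dose with compound in DMSO at 0.1% final for 48 h; extract medium steroids with MTBE; measure progesterone by LC-MS/MS. MTT viability was run in the same wells.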

[20] = CEETOX_H295R_ANDR: CeeTox H295R High-throughput Steroidogenesis Assay for Androstenedione (ANDR) (AID 2283436); details: actives raise or lower the signal;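 also: human H295R adrenal cells exposed for 48 h with androstenedione measured in medium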
Summary of the method: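 Steroidogenesis in H295R adrenal cells after 48 h dosing; androstenedione quantified by LC-MS/MS, with DMSO as negative control and baseline for bidirectional curve fitting.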

Measured: AC50

Sequence of Fatty acid synthase (Homo sapiens) (P49327 whole entry, looked up): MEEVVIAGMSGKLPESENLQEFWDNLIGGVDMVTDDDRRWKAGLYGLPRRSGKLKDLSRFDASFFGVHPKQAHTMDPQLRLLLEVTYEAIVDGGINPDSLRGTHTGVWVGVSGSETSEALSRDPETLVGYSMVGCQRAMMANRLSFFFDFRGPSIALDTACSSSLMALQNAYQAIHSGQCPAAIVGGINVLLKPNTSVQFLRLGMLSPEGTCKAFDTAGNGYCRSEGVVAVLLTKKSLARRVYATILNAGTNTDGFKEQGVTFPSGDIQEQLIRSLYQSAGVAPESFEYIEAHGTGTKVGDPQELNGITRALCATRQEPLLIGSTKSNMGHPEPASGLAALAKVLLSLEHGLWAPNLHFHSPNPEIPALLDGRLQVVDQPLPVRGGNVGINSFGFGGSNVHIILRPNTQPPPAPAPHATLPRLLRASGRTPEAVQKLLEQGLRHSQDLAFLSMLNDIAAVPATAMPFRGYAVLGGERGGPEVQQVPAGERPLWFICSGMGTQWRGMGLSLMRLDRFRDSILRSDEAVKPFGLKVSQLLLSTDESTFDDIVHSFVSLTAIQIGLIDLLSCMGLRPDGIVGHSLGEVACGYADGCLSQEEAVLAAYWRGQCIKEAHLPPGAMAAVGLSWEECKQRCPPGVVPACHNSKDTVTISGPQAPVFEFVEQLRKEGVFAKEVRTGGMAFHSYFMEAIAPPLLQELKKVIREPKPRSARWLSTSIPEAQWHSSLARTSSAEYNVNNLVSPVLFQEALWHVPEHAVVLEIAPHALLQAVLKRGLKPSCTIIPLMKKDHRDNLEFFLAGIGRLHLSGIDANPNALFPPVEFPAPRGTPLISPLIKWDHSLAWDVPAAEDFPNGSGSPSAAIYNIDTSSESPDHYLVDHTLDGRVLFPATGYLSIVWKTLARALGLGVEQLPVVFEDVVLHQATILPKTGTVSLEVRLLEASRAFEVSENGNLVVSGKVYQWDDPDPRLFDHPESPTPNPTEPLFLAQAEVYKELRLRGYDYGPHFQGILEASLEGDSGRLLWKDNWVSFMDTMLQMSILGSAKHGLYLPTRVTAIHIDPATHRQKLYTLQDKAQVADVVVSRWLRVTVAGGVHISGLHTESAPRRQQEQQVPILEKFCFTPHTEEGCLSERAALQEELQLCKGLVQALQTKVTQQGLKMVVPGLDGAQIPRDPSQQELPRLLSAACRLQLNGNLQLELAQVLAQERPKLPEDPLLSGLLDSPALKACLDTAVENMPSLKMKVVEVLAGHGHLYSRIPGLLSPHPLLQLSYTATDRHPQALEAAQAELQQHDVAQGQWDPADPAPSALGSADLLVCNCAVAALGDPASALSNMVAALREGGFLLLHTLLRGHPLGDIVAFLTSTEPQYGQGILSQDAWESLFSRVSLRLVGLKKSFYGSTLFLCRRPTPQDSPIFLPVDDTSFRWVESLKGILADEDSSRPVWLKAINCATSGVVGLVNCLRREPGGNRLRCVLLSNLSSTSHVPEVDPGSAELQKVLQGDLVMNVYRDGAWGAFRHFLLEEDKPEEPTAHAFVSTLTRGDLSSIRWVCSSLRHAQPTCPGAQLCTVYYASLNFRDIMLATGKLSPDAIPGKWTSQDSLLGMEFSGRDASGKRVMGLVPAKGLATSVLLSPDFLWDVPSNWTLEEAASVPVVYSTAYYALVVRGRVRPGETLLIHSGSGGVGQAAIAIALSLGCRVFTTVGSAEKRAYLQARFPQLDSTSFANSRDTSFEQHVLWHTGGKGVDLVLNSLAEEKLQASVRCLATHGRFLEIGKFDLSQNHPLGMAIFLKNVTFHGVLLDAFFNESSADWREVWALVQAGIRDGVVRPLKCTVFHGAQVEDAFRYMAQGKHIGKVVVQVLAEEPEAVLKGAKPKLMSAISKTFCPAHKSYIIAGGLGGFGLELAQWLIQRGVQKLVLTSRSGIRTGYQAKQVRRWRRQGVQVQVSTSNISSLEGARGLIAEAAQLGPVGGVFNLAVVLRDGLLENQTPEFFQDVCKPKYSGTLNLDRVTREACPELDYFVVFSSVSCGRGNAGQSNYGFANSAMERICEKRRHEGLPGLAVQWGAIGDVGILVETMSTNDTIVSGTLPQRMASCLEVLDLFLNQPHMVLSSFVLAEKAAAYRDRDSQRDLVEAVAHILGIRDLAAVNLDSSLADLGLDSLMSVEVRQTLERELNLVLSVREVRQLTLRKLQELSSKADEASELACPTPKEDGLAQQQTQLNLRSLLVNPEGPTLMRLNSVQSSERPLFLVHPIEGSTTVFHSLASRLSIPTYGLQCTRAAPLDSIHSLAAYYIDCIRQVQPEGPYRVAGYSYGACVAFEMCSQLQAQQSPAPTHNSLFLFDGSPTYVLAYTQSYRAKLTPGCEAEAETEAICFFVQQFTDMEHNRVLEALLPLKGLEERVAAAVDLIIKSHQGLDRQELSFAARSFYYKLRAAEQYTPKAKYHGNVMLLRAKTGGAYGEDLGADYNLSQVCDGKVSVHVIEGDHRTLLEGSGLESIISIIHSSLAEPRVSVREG

c1ccc2c(c1)-c1cccc3c1c-2cc1ccccc13
active: [2] 11.2 µM | [5] 2.55 µM | [6] 2 µM | [7] 3.71 µM | [10] 1.84 µM | [13] 13.7 µM | [16] 5.32 µM | [17] 15.1 µM | [18] 18.4 µM
inactive: [1] | [2] | [3] | [4] | [8] | [9] | [11] | [12] | [14] | [15]

CCCCCCCCCCCCCCO
active: [2] 74.3 µM
inactive: [1] | [2] | [3] | [4] | [6] | [7] | [11] | [19] | [12] | [13] | [14] | [15] | [16] | [17] | [18]

C[C@]12C=CC(=O)C=C1CC[C@H]1[C@@H]3C[C@@H](O)[C@](O)(C(=O)CO)[C@@]3(C)C[C@H](O)[C@@]12F
active: [8] 19.8 µM | [10] 11.2 µM
not listed: [11] | [20]
inactive: all other assays above

CCCCC(CC)C(=O)OCCOCCOCCOC(=O)C(CC)CCCC (configuration not stated)
not listed: [1] | [14]
inactive: all other assays above

CCCCCCCCN(C)C
not listed: [1] | [11] | [20]
inactive: all other assays above

O=C(O)CO
inactive: [2] | [3] | [4]

CC[C@H](C)C(=O)O[C@H]1C[C@H](O)C=C2C=C[C@H](C)[C@H](CC[C@@H](O)C[C@@H](O)CC(=O)O)[C@H]21
active: [5] 5.33 µM | [6] 1.06 µM | [7] 5.55 µM | [8] 6.77 µM | [10] 2.7 µM | [19] 0.949 µM | [13] 3.08 µM
not listed: [20]
inactive: all other assays above

COc1cc2c(c(OC)c1OC)-c1ccc(OC)c(=O)cc1[C@@H](NC(C)=O)CC2
inactive: [2] | [3] | [4] | [5] | [6] | [7] | [20] | [8] | [9] | [10] | [11] | [19] | [14] | [15]
active: [2] 10.6 µM | [12] 0.0799 µM | [13] 0.0575 µM | [16] 0.0178 µM | [17] 0.0772 µM | [18] 0.0477 µM

CC(C)C(=O)Nc1ccc([N+](=O)[O-])c(C(F)(F)F)c1
active: [12] 67 µM | [13] 37 µM | [15] 50 µM | [16] 12.4 µM | [17] 62.1 µM | [18] 50 µM
inactive: [1] | [3] | [4] | [14]

O=S(=O)(O)c1ccc(N=Nc2c(O)ccc3cc(S(=O)(=O)O)ccc23)cc1
inactive: [1] | [2] | [12] | [13] | [14] | [15] | [16] | [17] | [18]

CC(C)CCCCCCOC(=O)C1CCCCC1C(=O)OCCCCCCC(C)C (configuration not stated)
inactive: [1] | [2] | [3] | [4] | [12] | [13] | [14] | [15] | [16] | [17] | [18]

c1ccc2ncccc2c1
inactive: [2] | [3] | [4] | [12] | [13] | [14] | [15] | [16] | [17] | [18]

OC(Cn1cncn1)(Cn1cncn1)c1ccc(F)cc1F
inactive: [1] | [2] | [3] | [4] | [12] | [13] | [14] | [15] | [16] | [17] | [18]

CNC(C)=O
inactive: [1] | [2] | [3] | [4] | [12] | [13] | [14] | [15] | [16] | [17] | [18]

C=CN1CCCC1=O
inactive: [2] | [3] | [4] | [12] | [13] | [14] | [15] | [16] | [17] | [18]
